In PubChem BioAssay AID1159580 (chemical genetic matrix, 2015):
Values joined by “and” are separate entries in the source; they are usually repeats but may differ in a detail not shown here. Identical values can stand only once. The campaign covered roughly 5,500 compounds. About 2,000 (36%) were called active. Inconclusive results (about 18%) are left out. Cut-off read from the data, not from the text of the source: active = normalized growth mostly below about 0.91 (no sharp cut-off); inconclusive = no clear call, values can overlap the other calls; inactive = mostly above about 0.92. The list shows a part of the results.

Experiment: chemical genetic growth profiling, strain panel (AID 1159580);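 note: tested at 20 µM; growth read once vehicle control cultures reached saturation at 30 °C; 1 = growth at the plate median or of vehicle wells; lower values mean less growth of the strain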
Conditions: S. cerevisiae deletion strains, growth OD

Measured: normalized growth

Cc1ccc(-c2cc(C(F)(F)F)nn2-c2ccc(S(N)(=O)=O)cc2)cc1
inactive: locus YAL013W, strain DEP1, hits give low values 1 | locus YAL021C, strain ccr4, hits give low values 1 | locus YAL026C, strain drs2, hits give low values 1.03 | locus YAL030W, strain snc1, hits give low values 1.03 | locus YBL061C, strain skt5, hits give low values 1.02 | locus YBR009C, strain hhf1, hits give low values 1.03 | locus YBR021W, strain FUR4, hits give low values 1 | locus YBR023C, strain chs3, hits give low values 1.02 | locus YBR171W, strain sec66, hits give low values 1.05 | locus YBR229C, strain ROT2, hits give low values 0.992 | locus YBR231C, strain swc5, hits give low values 1.05 | locus YBR279W, strain paf1, hits give low values 1.02 | locus YCL011C, strain gbp2, hits give low values 1.03 | locus YCL016C, strain dcc1, hits give low values 1.03 | locus YCL029C, strain bik1, hits give low values 1.04 | locus YCL061C, strain MRC1, hits give low values 1.02 | locus YCL069W, strain vba3, hits give low values 1.03 | locus YCR088W, strain abp1, hits give low values 1.02 | locus YDL005C, strain med2, hits give low values 1.03 | locus YDL035C, strain GPR1, hits give low values 0.979 | locus YDL040C, strain nat1, hits give low values 1.03 | locus YDL074C, strain BRE1, hits give low values 0.975 | locus YDL101C, strain DUN1, hits give low values 1.02 | locus YDL134C, strain PPH21, hits give low values 0.999 | locus YDL185W, strain tfp1, hits give low values 1.02 | locus YDL192W, strain arf1, hits give low values 0.998 | locus YDR001C, strain nth1, hits give low values 1.02 | locus YDR069C, strain doa4, hits give low values 1.02 | locus YDR101C, strain arx1, hits give low values 1.01 | locus YDR137W, strain rgp1, hits give low values 1.02 | locus YDR150W, strain NUM1, hits give low values 1 | locus YDR159W, strain sac3, hits give low values 1.02 | locus YDR162C, strain NBP2, hits give low values 0.988 | locus YDR195W, strain ref2 1.05 | locus YDR297W, strain sur2, hits give low values 1.02 | locus YDR318W, strain mcm21, hits give low values 1.02 | locus YDR334W, strain swr1, hits give low values 1.04 | locus YDR335W, strain msn5, hits give low values 1.03 | locus YDR388W, hits give low values 1.01 | locus YDR392W, strain spt3, hits give low values 1.03 | locus YDR502C, strain sam2, hits give low values 1 | locus YEL003W, strain gim4, hits give low values 1.03 | locus YEL037C, strain rad23, hits give low values 1.03 | locus YEL061C, strain CIN8 (second series), hits give low values 1.04 | locus YEL061C, strain CIN8, hits give low values 0.994 | locus YER015W, strain faa2, hits give low values 1.03 | locus YER016W, strain bim1, hits give low values 1.03 | locus YER110C, hits give low values 1.02 | locus YER111C, strain swi4, hits give low values 1.05 | locus YER155C, strain BEM2 (second series), hits give low values 1.04 | locus YER155C, strain BEM2, hits give low values 1.01 | locus YER167W, strain BCK2, hits give low values 0.998 | locus YFR010W, strain ubp6, hits give low values 1.04 | locus YGL078C, strain dbp3, hits give low values 0.996 | locus YGL086W, strain mad1, hits give low values 0.991 | locus YGL167C, strain pmr1, hits give low values 1.04 | locus YGL173C, strain kem1, hits give low values 1.01 | locus YGL227W, strain vid30, hits give low values 1.04 | locus YGL240W, strain doc1, hits give low values 1.04 | locus YGL248W, strain PDE1, hits give low values 0.996 | locus YGL253W, strain hxk2, hits give low values 1.02 | locus YGR078C, strain PAC10, hits give low values 1.01 | locus YGR135W, strain pre9, hits give low values 1.02 | locus YGR229C, strain SMI1, hits give low values 0.998 | locus YGR252W, strain gcn5, hits give low values 0.962 | locus YHR013C, strain ard1, hits give low values 1.06 | locus YHR027C, strain rpn1, hits give low values 1.03 | locus YHR030C, strain SLT2, hits give low values 1.01 and 0.968 | locus YHR079C, strain IRE1 (second series), hits give low values 1.02 | locus YHR079C, strain IRE1, hits give low values 0.963 | locus YHR094C, strain hxt1, hits give low values 1.01 | locus YHR129C, strain ARP1, hits give low values 1 | locus YHR142W, strain chs7, hits give low values 1.03 | locus YHR200W, strain rpn10, hits give low values 1.01 | locus YIL066C, strain RNR3, hits give low values 0.994 | locus YIL073C, strain SPO22, hits give low values 0.994 | locus YIL125W, strain kgd1, hits give low values 1.01 | locus YIR030C, strain dcg1, hits give low values 1.01 | locus YJL092W, strain hpr5, hits give low values 1.02 | locus YJL095W, strain BCK1 (second series), hits give low values 1.02 | locus YJL095W, strain BCK1, hits give low values 1.04 and 0.974 | locus YJL115W, strain asf1, hits give low values 1.03 | locus YJL129C, strain trk1, hits give low values 1.06 | locus YJL134W, strain LCB3, hits give low values 1 | locus YJL154C, strain vps35, hits give low values 1.02 | locus YJL164C, strain tpk1, hits give low values 1.03 | locus YJL166W, strain qcr8, hits give low values 1.01 | locus YJL168C, strain set2, hits give low values 1.02 | locus YJL187C, strain SWE1 (second series), hits give low values 1.03 | locus YJL187C, strain SWE1, hits give low values 1.02 | locus YJR043C, strain POL32, hits give low values 1.01 | locus YJR066W, strain TOR1, hits give low values 0.974
